Experimental data: the supplement of paper PMC10338343
± gives the standard deviation.

test system: MILI (PIWIL2) piRISC loaded with L1MC piRNA (26 nt); assay: pre-steady-state target cleavage rate (min^-1); guide: L1MC piRNA 5'p-UAACUAAAUACUAUGCAAGCUGUAGG; higher = faster piRNA-guided slicing of the target; settings: auxiliary factor: 500 nM mouse GTSF1
Summary of the method: (§1)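 In Cleave-'n-Seq, a transcribed, DNA-blocked target RNA library (0.1 nM) was combined with 1 nM active affinity-purified piRISC bearing one synthetic guide, with or without 500 nM GTSF1 partner protein. Reactions ran in HEPES–potassium acetate buffer at 33 °C for 0–8 or 0–960 min. Uncleaved targets were sequenced and normalised to depth and to weakly complementary targets, three trials were pooled, and k3 was capped at 0.0001 min^-1. The pre-steady-state cleavage rate was obtained by fitting a burst-and-steady-state model.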

pre-steady-state target cleavage rate, 0.0258 ± 0.008:
UCCUGCUACAGGAAGCAUAGUAUUUACAAA

pre-steady-state target cleavage rate, 0.0216 ± 0.0095:
UCCUCCUACAGCUUGCAAUCUAUUUUCAAA

pre-steady-state target cleavage rate, 0.00794 ± 0.0037:
UCCUGGAUGUCCUUCGAUAGUAUUUAGUUA

pre-steady-state target cleavage rate, 0.0466 ± 0.015:
UCCUCCUACAGCUUGCAUAGAAUUUUCAAA

pre-steady-state target cleavage rate, 0.00452 ± 0.004:
UCCUGGAUGUCGAUGCAUAGUCAUUUAGUUA

pre-steady-state target cleavage rate, 0.0314 ± 0.01:
UCCUGGAUGUCGUAGCAUAGUAUUUUGUUA

test system: EfPiwi piRISC loaded with L1MC piRNA (26 nt); assay: pre-steady-state target cleavage rate (min^-1); auxiliary factor: none (no Gtsf1); guide: L1MC piRNA 5'p-UAACUAAAUACUAUGCAAGCUGUAGG; MIWI and MILI are mouse PIWI proteins and EfPiwi is from a freshwater sponge; tags in brackets are library labels; higher = faster piRNA-guided slicing of the target; settings: not given
Summary of the method: as §1

pre-steady-state target cleavage rate, < 0.0001:
UCCUGGAUGUCGUAGCAUAGUAUUUUGUUA
UCCUGGAUGUCGAACGUUAGUAAUUAGUAA
UCCUGGAUGUGCUUGCAUACAUUUUAGUAA
UCCUGGAUGUCCUUCGAUAGUAUUUAGUUA
UCCUGGAUGUCGAACGUUACUAUUAAGUUA
UCCUCCUACAGCUUGCAAUCUAUUUUCAAA
UCCUGGUACAGGAUGCAUAGUAUUUUCAAA
UCCUGGAUGUCGAACGUAUCUAUUUAUUUA
UCCUGGAUGUCGAACGUAUCUAUUCAGUUA
UCCUGGAUGUCGAUGGAUAGAAUUUAGUUA
UCCUGGAUGUCGAACGUUAGUAUUUAUGUUA
UCCUGGAUGUCCUUGCAAUCAUAAAUCAAA [g14:g19:cont:t1A]
UCCUGGAUGUCGUUGCAUAGUAUUUAUUA
UCCUGCUACAGGAAGCAUAGUAUUUACAAA
UCCUGGAUGUCGAACGUAUCUAUUUAAUUA
UCCUGGAUGUCGAAGGAUAGUAUUUAGUUA
UCCUGGAACACCUUGCAUAGUAUUUUCAAA
UCCUGGAUGUCGAUGCAUAGUCAUUUAGUUA
UCCUGGAUGUCGAAGCAAAGUAUUUACUUA
UCCUGGAUGUCGAAGCAUAGGAUUUAGUUA
UCCUGGAUGUCGAACGAUAGUAUUUAGUUU [g2:g14:cont:t1U]
UCCUGGAUGUCGAACGUUAGUAUUUAGAUUA
UCCUGGAUGUCGAACGUUAGUAAAUAGUUA
UCCUGGAUGUCGUUGCAUAGUAUUUUCAAA [g6:g18:cont:t1A]
UCCUGGAUGUCGAUGCAUAGAAUUUAGUAA
UCCUCCUACAGCUUGCAUAGAAUUUUCAAA
UCCUGGAUGAGCUUGCAUAGAUUUUAGUAA
UCCUGGAUGUCGUUCCAUAGUAUAUAGUUA
UCCUGGAUGUCGAACGUAUGAAUUUAGAUA
UCCUGGAUGUCGAACGUAUGAUUUAGUUA
UCCUGGAUGUCGAAGCAUAGAUAUUUAGUUA
UCCUGGAUGUCGAACGUAUCUAUUUGGUUA
UCCUGGUACAGCUUGCAUAGUAUAUACUUA
UCCUGCUACAGCUUGCAAUCAUAAAUCAAA [g14:g25:cont:t1A]
UCCUGGAUGUCGAACGAUAAUAUUUAGUUA
UCCUGGAUGUCGAAGCUAUAGUAUUUAGUUA
UCCUGGAUCAGCUUGGAUAGUAUUUACAAA
UCCUGGAUGUCGAACGAGUAGUAUUUAGUUA
UCCUGGAUGAGCUUGCAUAGUUUUUAGAUA
UCCUGGAUGUCCUUCCAUAGUAAUUAGUUA
